From PubChem BioAssay AID1159580 (chemical genetic matrix, 2015)
Out of some 5,500 compounds screened, about 2,000 (36%) were called active. About 18% were inconclusive and are not listed. Rule as the data show it: active = normalized growth mostly below about 0.91 (no sharp cut-off); inconclusive = no clear call, values can overlap the other calls; inactive = mostly above about 0.92. The list shows a part of the results.

Assay: chemical genetic growth profiling, strain panel (AID 1159580);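 also: tested at 20 µM; growth read once vehicle control cultures reached saturation at 30 °C; 1 = growth at the plate median or of vehicle wells; lower values mean less growth of the strain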
Conditions: S. cerevisiae deletion strains, growth OD
[1] = locus YAL013W, strain DEP1, active compounds read low
[2] = locus YMR263W, strain SAP30, active compounds read low
[3] = locus YNL153C, strain GIM3, active compounds read low

Measured: normalized growth

Cc1ccc(N=Cc2cccs2)cc1Cl
inactive: [1] 1.01 | locus YBR229C, strain ROT2, active compounds read low 0.998 | locus YCL061C, strain MRC1, active compounds read low 1.03 | locus YDL101C, strain DUN1, active compounds read low 1 | locus YDR150W, strain NUM1, active compounds read low 0.982 | locus YEL061C, strain CIN8, active compounds read low 1 | locus YGR078C, strain PAC10, active compounds read low 1 | locus YHR030C, strain SLT2, active compounds read low 1.04 | locus YHR087W, strain rtc3, active compounds read low 0.999 | locus YJR043C, strain POL32, active compounds read low 1.02 | locus YJR075W, strain HOC1, active compounds read low 1.01 | locus YKL190W, strain CNB1, active compounds read low 0.998 | locus YLR039C, strain RIC1, active compounds read low 0.991 | locus YLR058C, strain SHM2 (second series), active compounds read low 1.01 | locus YLR085C, strain ARP6, active compounds read low 1.05 | locus YLR262C, strain YPT6, active compounds read low 1 | locus YML094W, strain GIM5, active compounds read low 1 | locus YMR219W, strain ESC1, active compounds read low 0.998 | [2] 1 | locus YNL128W, strain TEP1, active compounds read low 1 | [3] 1 | locus YNL298W, strain CLA4 (second series), active compounds read low 1.04 | locus YNL322C, strain KRE1, active compounds read low 1.01 | locus YNR030W, strain Alg12, active compounds read low 1.02 | locus YOL006C, strain TOP1, active compounds read low 1.06 | locus YPL055C, strain LGE1, active compounds read low 1 | locus YPL241C, strain CIN2, active compounds read low 1.05 | locus YPR135W, strain CTF4, active compounds read low 1.01

O=C(O)CC1CCCc2ccccc2C1O (centres undefined)
inactive: [1] 1.01 | locus YAL040C, strain CLN3, active compounds read low 1.09 | locus YCL061C, strain MRC1 (second series), active compounds read low 0.999 | locus YDR363W, strain ESC2, active compounds read low 1.02 | locus YER002W, strain NOP16, active compounds read low 1.01 | [2] 0.997 | [3] 1 | locus YNL175C, strain NOP13, active compounds read low 1.01 | locus YNL197C, strain WHI3, active compounds read low 1.01 | locus YNL224C, strain SQS1, active compounds read low 1.01 | locus YOR083W, strain WHI5 (second series), active compounds read low 1.02
